Assay results from PubChem BioAssay.
“And” between values parts separate entries of the source, which are not always exact repeats. Equal values may be shown once. Inconclusive results are not listed. The source made the active and inactive calls.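 How the source made its calls, unless noted: active means thallium flux through the channel raised or lowered by more than 3 SD from vehicle-only wells, actives on both sides; inactive means the rest.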

What was measured:
[1] = target: ATP-dependent translocase ABCB1 (Homo sapiens) (UniProt P08183); test: P-glycoprotein substrate transport blockade – cell-based (AID 377; in the data active means fluorescence slope change above about 50%); details: MDR1-expressing cells, fluorescent substrate accumulation slope; stronger effect = higher value; concentration not given here
[2] = viability loss in pontine glioma line – cell-based, SU-DIPG-IV, MIPE4.0, CellTiter-Glo, qHTS, dose response (AID 1347063; cut-off not given, nearly all actives have AC50 up to about 30 µM;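 further: compound exposure lasted 48 hours before the viability readout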); details: CellTiter-Glo ATP luminescence
[3] = viability loss in pontine glioma line – cell-based, SU-DIPG-XIII, MIPE4.0, CellTiter-Glo, qHTS, dose response (AID 1347061; cut-off not given, nearly all actives have AC50 up to about 37 µM;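 further: cells exposed to compound for 48 hours before readout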); details: CellTiter-Glo ATP luminescence
[4] = viability loss in pontine glioma line – cell-based, JHH-DIPG-1, MIPE4.0, CellTiter-Glo, qHTS, dose response (AID 1347062; cut-off not given, nearly all actives have AC50 up to about 27 µM;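 on AC50: cells exposed to compound for two days before readout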); details: JHH-DIPG-1 viability, CellTiter-Glo ATP luminescence
[5] = viability loss in pontine glioma line – cell-based, SU-DIPG-XIII, MIPE5.0, CellTiter-Glo, qHTS, dose response (AID 1347064; cut-off not given, nearly all actives have AC50 up to about 23 µM); details: CellTiter-Glo ATP luminescence
[6] = growth inhibition of DIPG cells – cell-based, MIPE4.0 library, CellTiter-Glo luminescence, qHTS (AID 1347066; cut-off not given, nearly all actives have AC50 up to about 30 µM;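 further: cells exposed to compound for 48 hours before readout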); details: SU-DIPG-VI viability, CellTiter-Glo ATP luminescence
[7] = GFP-Q80 aggregate reduction, neuronal-like cells, cell-based, NGF-treated PC12, GFPQ80 (AID 1614); details: PC12 NGF-treated GFP-polyQ80 inclusion reduction;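 further: lower means fewer inclusions and 0 means no inclusions at all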
[8] = test system: Aerobactin synthetase IucA (Klebsiella pneumoniae); test: inhibition of K. pneumoniae IucA enzyme – biochemical, Tocris library, absorbance (AID 1345561; call rule not given here;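 further: 100% = enzyme without compound and 0% = no enzyme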); details: purified IucA enzyme assay, absorbance (OD) read-out; stronger effect = lower value;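 tested at 8 µM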
[9] = viability loss in pontine glioma line – cell-based, SU-DIPG-XVII, MIPE5.0, CellTiter-Glo, qHTS, dose response (AID 1347060; cut-off not given, nearly all actives have AC50 up to about 26 µM); details: CellTiter-Glo ATP luminescence
[10] = viability loss in pontine glioma line – cell-based, SU-DIPG-XXV, MIPE5.0, CellTiter-Glo, qHTS, dose response (AID 1347065; cut-off not given, nearly all actives have AC50 up to about 26 µM;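 further: cells exposed to compound for 48 hours before ATP readout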); details: CellTiter-Glo ATP luminescence
[11] = growth inhibition of DIPG cells – cell-based, MIPE5.0 library, qHTS (AID 1347068; cut-off not given, nearly all actives have IC50 up to about 30 µM); details: SU-DIPG-XXV viability
[12] = JHH-DIPG-1 glioma cell viability, MIPE5.0 library, CellTiter-Glo luminescence, qHTS (AID 1347067; cut-off not given, nearly all actives have AC50 up to about 26 µM;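 further: cells exposed to compound for 48 hours before readout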); details: JHH-DIPG-1 glioma viability, CellTiter-Glo ATP luminescence
F380Y/beta1 = test: BK channel mutant inhibitors and activators – cell-based, U2OS BacMam, thallium flux, beta subunits, selectivity assay, profiling panel (AID 1259406); details: U2OS BacMam BK variants, at 30 µM;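 further: initial slope of Thallos dye fluorescence rise after thallium is added; log ratio against the mean of 0.3% DMSO vehicle wells on the same plate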
F380Y/beta4 = test: as above; details: U2OS BacMam BK variants, at 30 µM
R275C/beta4 = test: as above; details: U2OS BacMam BK variants, at 30 µM
R275C/Slo1WT/beta2 = test: as above; details: U2OS BacMam BK variants, at 30 µM
[13] = growth inhibition, single agent or in combination, cell-based, chromothripsis tumors, cisplatin or BGB combos (AID 1671449; in the data active means inhibition above about 80%;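 further: cells exposed for 96 hours; 0% = vehicle DMSO and 100% = killing by high DMSO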); details: LFS_MB_P medulloblastoma cells
[14] = growth inhibition, single agent and combos, cell-based, chromothripsis tumors, cisplatin or BGB combos (AID 1671450; in the data active means inhibition above about 80%;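 further: cells exposed to compound for four days; 0% = vehicle DMSO and 100% = cell killing by high DMSO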); details: HDN33 neuroblastoma cells, stronger effect = higher value
[15] = growth inhibition, single agents and combos, ICB984, cell-based, cisplatin or BGB combos, synergistic combos for chromothripsis tumors (AID 1671451; call rule not given here;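 further: cells exposed for 96 hours before readout; 0% = vehicle DMSO and 100% = killing by high DMSO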); details: ICB984 medulloblastoma cells, drug combinations, stronger effect = higher value
[16] = growth inhibition, single agents and combos, HTB85, cell-based, BGB or cisplatin IC20 combos, synergistic combos for chromothripsis tumors (AID 1671453; in the data active means inhibition above about 80%;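 further: cells exposed for 96 hours before readout; 0% = vehicle DMSO and 100% = high DMSO killing control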); details: HTB85 osteosarcoma cells, drug combinations, stronger effect = higher value

Sequence of ATP-dependent translocase ABCB1 (Homo sapiens) (P08183 whole entry, looked up): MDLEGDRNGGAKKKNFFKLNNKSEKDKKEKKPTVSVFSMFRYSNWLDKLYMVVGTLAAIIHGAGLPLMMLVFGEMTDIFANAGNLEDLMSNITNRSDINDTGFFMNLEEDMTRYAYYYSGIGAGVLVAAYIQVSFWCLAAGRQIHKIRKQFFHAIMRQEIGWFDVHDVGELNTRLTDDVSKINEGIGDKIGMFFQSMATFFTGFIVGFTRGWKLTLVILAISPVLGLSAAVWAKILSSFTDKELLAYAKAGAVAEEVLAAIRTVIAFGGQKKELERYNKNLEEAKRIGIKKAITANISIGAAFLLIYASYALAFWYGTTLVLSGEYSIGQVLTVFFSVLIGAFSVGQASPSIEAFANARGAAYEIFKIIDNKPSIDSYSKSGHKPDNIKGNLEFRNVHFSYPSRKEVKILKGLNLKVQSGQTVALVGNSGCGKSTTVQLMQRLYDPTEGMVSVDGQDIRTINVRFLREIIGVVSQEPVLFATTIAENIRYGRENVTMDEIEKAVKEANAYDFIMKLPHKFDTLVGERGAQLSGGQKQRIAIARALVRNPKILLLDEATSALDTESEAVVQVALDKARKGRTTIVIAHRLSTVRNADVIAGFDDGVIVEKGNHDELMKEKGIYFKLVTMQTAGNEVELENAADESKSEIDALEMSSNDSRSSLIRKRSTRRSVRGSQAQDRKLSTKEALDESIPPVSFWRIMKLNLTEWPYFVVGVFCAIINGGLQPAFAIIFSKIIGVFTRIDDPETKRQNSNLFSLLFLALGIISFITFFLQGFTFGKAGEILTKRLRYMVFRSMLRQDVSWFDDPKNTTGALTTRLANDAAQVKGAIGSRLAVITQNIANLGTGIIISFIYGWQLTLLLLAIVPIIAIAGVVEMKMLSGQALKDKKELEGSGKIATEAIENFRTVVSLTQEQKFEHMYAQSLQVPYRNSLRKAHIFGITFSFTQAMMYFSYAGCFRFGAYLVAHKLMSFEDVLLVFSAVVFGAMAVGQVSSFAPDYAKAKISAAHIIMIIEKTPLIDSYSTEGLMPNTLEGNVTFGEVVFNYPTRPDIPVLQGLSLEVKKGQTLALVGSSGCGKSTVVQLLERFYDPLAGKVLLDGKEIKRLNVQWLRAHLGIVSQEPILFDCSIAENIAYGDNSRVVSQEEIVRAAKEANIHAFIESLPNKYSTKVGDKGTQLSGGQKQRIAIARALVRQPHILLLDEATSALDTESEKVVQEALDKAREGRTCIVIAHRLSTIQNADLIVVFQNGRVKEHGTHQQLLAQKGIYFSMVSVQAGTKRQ

Compound: C[C@@H]1CCC[C@H](C)N1
- fluorescence slope change [1]: 9.9% (inactive)

Compound: CNS(=O)(=O)CCc1ccc2[nH]cc(C3CCN(C)CC3)c2c1
- outcome [2]: inactive

Compound: CCCCCCCCCCCCCCCCCCOP(=O)([O-])OC1CC[N+](C)(C)CC1
- outcome [3]: inactive
- outcome [4]: inactive
- outcome [5]: inactive
- outcome [6]: inactive

Compound: O=C(O)CCC(=O)OC[C@@H](NC(=O)C(Cl)Cl)[C@H](O)c1ccc([N+](=O)[O-])cc1
- inclusion score [7]: 2

Compound: Cc1cccc(Nc2cc(Cl)nc(SCC(=O)O)n2)c1C
- remaining activity [8]: 107% (inactive)

Compound: Cc1ccc(O)cc1
- inclusion score [7]: 2

Compound: COCCCOc1ccnc(CS(=O)c2nc3ccccc3[nH]2)c1C (stereo unspecified)
- outcome [9]: inactive
- outcome [3]: inactive
- outcome [4]: inactive
- outcome [2]: inactive
- outcome [10]: inactive
- outcome [6]: inactive
- outcome [11]: inactive

Compound: NC(=O)c1cccnc1
- outcome [9]: inactive
- outcome [4]: inactive
- outcome [2]: inactive
- outcome [5]: inactive
- outcome [10]: inactive
- outcome [6]: inactive
- outcome [12]: inactive
- outcome [11]: inactive
- log fold change Tl+ flux (F380Y/beta1): -0.0163 (inactive)
- log fold change Tl+ flux (F380Y/beta4): 0.00589 (inactive)
- log fold change Tl+ flux (R275C/beta4): 0.0149 (inactive)
- log fold change Tl+ flux (R275C/Slo1WT/beta2): 0.0115 (inactive)

Compound: CCn1cc(C(=O)O)c(=O)c2ccc(C)nc21
- fluorescence slope change [1]: 59.8% (active)
- inclusion score [7]: 2
- outcome [3]: inactive
- outcome [4]: inactive
- outcome [6]: inactive
- inhibition ([13]; at 0.5 µM, stronger effect = higher value): -12.4% (inactive) and -25.4% (inactive)
- inhibition ([13]; measured here: combination with BGB IC20, at 0.005 µM): -22.2% and -24.5%
- inhibition ([13]; measured here: combination with BGB IC40, at 0.005 µM): 11.9% and -5.77%
- inhibition ([13]; measured here: combination with BGB IC40, at 0.05 µM): 1.93% and -7.94%
- inhibition ([13]; measured here: combination with cisplatin, at 0.5 µM, stronger effect = higher value): -11.7% and -31.6%
- inhibition ([13]; measured here: combination with cisplatin, at 5 µM, stronger effect = higher value): -6.26% and -18.6%
- inhibition ([14]; BGB combo, at 5 µM): -4.41% and 16.2%
- inhibition ([14]; at 0.5 µM): 3.94% (inactive) and 4.3% (inactive)
- inhibition ([14]; cisplatin combo, at 5 µM): -15% and -2.27%
- inhibition ([14]; measured here: with BGB IC20 combination, at 0.5 µM): -7.56% and 11.7%
- inhibition ([14]; measured here: with cisplatin IC20 combination, at 0.5 µM): 7.18% and 9.4%
- inhibition ([14]; single agent, at 5 µM): 11.6% and -22.5%
- inhibition ([15]; BGB IC20 combo, at 0.005 µM): 7.03% and -21.5%
- inhibition ([15]; BGB IC40 combo, at 0.005 µM): -26.9% and -29.6%
- inhibition ([15]; BGB IC40 combo, at 0.05 µM): -0.123% and -9.89%
- inhibition ([15]; at 0.5 µM): -22.6% (inactive) and -21.9% (inactive)
- inhibition ([15]; cisplatin combo, at 0.05 µM): -0.123% and -9.89%
- inhibition ([15]; cisplatin combo, at 0.5 µM): -52.2% and -39.7%
- inhibition ([15]; cisplatin combo, at 5 µM): -11.7% and -29.5%
- inhibition ([15]; measured here: 5 uM single agent, at 5 µM): -3.29% and -15.7%
- inhibition ([16]; at 0.5 µM): -2.77% (inactive) and -11% (inactive)
- inhibition ([16]; measured here: with BGB IC20, at 0.5 µM): -12.2% and -35.2%
- inhibition ([16]; measured here: with BGB IC20, at 5 µM): -14.2% and -15.8%
- inhibition ([16]; measured here: with cisplatin IC20, at 0.5 µM): -1.63% and -0.143%
- inhibition ([16]; measured here: with cisplatin IC20, at 5 µM): 17.1% and -0.249%
- inhibition ([16]; single agent, at 5 µM): 22.3% and -3.38%
- log fold change Tl+ flux (F380Y/beta1): 0.00258 (inactive)
- log fold change Tl+ flux (F380Y/beta4): 0.0252 (inactive)
- log fold change Tl+ flux (R275C/beta4): 0.0726 (inactive)
- log fold change Tl+ flux (R275C/Slo1WT/beta2): -0.00423 (inactive)

Compound: CC12CCC(CC1)C(C)(C)O2
- inclusion score [7]: 2

Compound: CC(C)OC(=O)C(C)(C)Oc1ccc(C(=O)c2ccc(Cl)cc2)cc1
- inclusion score [7]: 0
- outcome [4]: inactive
- outcome [2]: inactive
- outcome [5]: inactive
- outcome [12]: inactive
- outcome [11]: inactive
- log fold change Tl+ flux (F380Y/beta1): -0.0557 (inactive)
- log fold change Tl+ flux (F380Y/beta4): 0.00294 (inactive)
- log fold change Tl+ flux (R275C/beta4): 0.00518 (inactive)
- log fold change Tl+ flux (R275C/Slo1WT/beta2): 0.0641 (inactive)

Compound: CCCC(=O)Nc1ccc(OCC(O)CNC(C)C)c(C(C)=O)c1 (stereo unspecified)
- inclusion score [7]: 2
- log fold change Tl+ flux (F380Y/beta1): 0.00237 (inactive)
- log fold change Tl+ flux (F380Y/beta4): -0.0162 (inactive)
- log fold change Tl+ flux (R275C/beta4): 0.0245 (inactive)
- log fold change Tl+ flux (R275C/Slo1WT/beta2): -0.0238 (inactive)

Compound: CN(C)C(=O)C(CCN1CCC(O)(c2ccc(Cl)cc2)CC1)(c1ccccc1)c1ccccc1
- remaining activity [8]: 118% (inactive)
- outcome [3]: inactive
- AC50 [4]: 20.9 µM (active)
- outcome [2]: inactive
- outcome [5]: inactive
- outcome [12]: inactive
- outcome [11]: inactive
- log fold change Tl+ flux (F380Y/beta1): 0.203 (active)
- log fold change Tl+ flux (F380Y/beta4): 0.119 (active)
- log fold change Tl+ flux (R275C/beta4): -0.104 (inactive)
- log fold change Tl+ flux (R275C/Slo1WT/beta2): 0.0159 (inactive)

Compound: COc1c2occc2cc2ccc(=O)oc12
- fluorescence slope change [1]: 78.2% (active)
- inclusion score [7]: 2
- outcome [9]: inactive
- outcome [3]: inactive
- outcome [4]: inactive
- outcome [2]: inactive
- outcome [5]: inactive
- outcome [6]: inactive
- outcome [12]: inactive
- outcome [11]: inactive
- log fold change Tl+ flux (F380Y/beta1): 0.0099 (inactive)
- log fold change Tl+ flux (F380Y/beta4): 0.0241 (inactive)
- log fold change Tl+ flux (R275C/beta4): 0.0801 (inactive)
- log fold change Tl+ flux (R275C/Slo1WT/beta2): 0.00849 (inactive)

Compound: O=C(O)CCc1nc(-c2ccccc2)c(-c2ccccc2)o1
- log fold change Tl+ flux (F380Y/beta1): 0.171 (active)
- log fold change Tl+ flux (F380Y/beta4): 0.0201 (inactive)
- log fold change Tl+ flux (R275C/beta4): 0.0678 (inactive)
- log fold change Tl+ flux (R275C/Slo1WT/beta2): 0.0514 (inactive)

Compound: CCN(CC)CCOc1ccc(Cc2ccccc2)cc1
- remaining activity [8]: 100% (inactive)
- outcome [5]: inactive
- outcome [6]: inactive
- outcome [12]: inactive
- outcome [11]: inactive

Compound: Cc1cc(NS(=O)(=O)c2ccc(N)cc2)no1
- fluorescence slope change [1]: 62% (active)
- inclusion score [7]: 2
- AC50 [3]: 2.96 µM (active)
- outcome [4]: inactive
- outcome [2]: inactive
- log fold change Tl+ flux (F380Y/beta1): -0.0321 (inactive)
- log fold change Tl+ flux (F380Y/beta4): -0.00222 (inactive)
- log fold change Tl+ flux (R275C/beta4): -0.0559 (inactive)
- log fold change Tl+ flux (R275C/Slo1WT/beta2): -0.0702 (inactive)

Compound: COC(=O)C1=C(C)NC(C)=C(C(=O)OC)C1c1ccccc1[N+](=O)[O-]
- remaining activity [8]: 121% (inactive)

Compound: N=c1nc(N2CCCCC2)cc(N)n1O
- inclusion score [7]: 1
- remaining activity [8]: 109% (inactive)
- outcome [3]: inactive
- outcome [4]: inactive
- outcome [2]: inactive
- outcome [6]: inactive
- log fold change Tl+ flux (F380Y/beta1): 0.0169 (inactive)
- log fold change Tl+ flux (F380Y/beta4): -0.0416 (inactive)
- log fold change Tl+ flux (R275C/beta4): 0.0196 (inactive)
- log fold change Tl+ flux (R275C/Slo1WT/beta2): 0.0414 (inactive)

Compound: COc1cc(Cc2cnc(N)nc2N)cc(OC)c1OC
- inclusion score [7]: 2
- log fold change Tl+ flux (F380Y/beta1): 0.057 (inactive)
- log fold change Tl+ flux (F380Y/beta4): 0.0143 (inactive)
- log fold change Tl+ flux (R275C/beta4): 0.00256 (inactive)
- log fold change Tl+ flux (R275C/Slo1WT/beta2): 0.00876 (inactive)

Compound: O=C1CN(/N=C/c2ccc([N+](=O)[O-])o2)C(=O)N1
- fluorescence slope change [1]: 98.9% (active)
- inclusion score [7]: 2

Compound: C[C@@H](C1=C(CCN(C)C)Cc2ccccc21)c1ccccn1
- remaining activity [8]: 105% (inactive)
